LDHA block: LDHA (human) enzyme inhibition. AID 1347041. 480,000 tested, 0.15% active. activity change, % (values are at about 110 or 230 µM). P00338. purified LDHA, NADH/diaphorase-resazurin fluorescence; stronger effect = lower value; in the data active means activity change below about -30%; inconclusive means mostly about -25% to -30%;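 further: plate controls were DMSO wells for no effect and wells without enzyme for full effect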
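LDH5 2 nM; NADH 0.06 mM, pyruvate 0.2 mM; 200 mM Tris pH 7.4, EDTA, Tween-20; 5 min RT. Detection: diaphorase 0.133 mg/mL + resazurin 37 µM, fluorescence ex540/em590 at 0 and 20 min; normalized to enzyme-free and DMSO wells.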
TDP1 cell CPT: DT40-hTDP1 cell growth loss with CPT; 420,000 tested, 12% active; chicken DT40 Tdp1-/-;hTDP1 cells + 20 nM CPT, ATP luminescence, 48 h; AID 686979; Potency, µM (top dose mostly 46.2 µM), inactives show top-dose activity change, negative = growth inhibition, hits mostly inhibitors; further: potency means the concentration at half of the fitted maximal effect; nearly all actives have a fitted effect of over 55% in size
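Chicken DT40 Tdp1-/- cells stably complemented with human TDP1 were seeded at 400 cells/well in medium containing 20 nM camptothecin, exposed to pin-transferred compounds, and grown at 37 °C for at least 48 hr. Viability was read as ATP luminescence.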
RORgamma inh: ROR gamma (mouse) transcription inhibition; P51450; Drosophila S2 Gal4-RORgamma UAS-luciferase reporter, 20 h; Potency, µM (highest dose often 53.6 µM), without a hit: at the top dose activity change, negative = inhibition, hits mostly inhibitors; 310,000 tested, 5.4% active; AID 2551; further: potency means the concentration at half of the fitted maximal effect; nearly all actives have a fitted effect of over 60% in size
Target sequence (P51450 whole entry, looked up, the tested form may be a part): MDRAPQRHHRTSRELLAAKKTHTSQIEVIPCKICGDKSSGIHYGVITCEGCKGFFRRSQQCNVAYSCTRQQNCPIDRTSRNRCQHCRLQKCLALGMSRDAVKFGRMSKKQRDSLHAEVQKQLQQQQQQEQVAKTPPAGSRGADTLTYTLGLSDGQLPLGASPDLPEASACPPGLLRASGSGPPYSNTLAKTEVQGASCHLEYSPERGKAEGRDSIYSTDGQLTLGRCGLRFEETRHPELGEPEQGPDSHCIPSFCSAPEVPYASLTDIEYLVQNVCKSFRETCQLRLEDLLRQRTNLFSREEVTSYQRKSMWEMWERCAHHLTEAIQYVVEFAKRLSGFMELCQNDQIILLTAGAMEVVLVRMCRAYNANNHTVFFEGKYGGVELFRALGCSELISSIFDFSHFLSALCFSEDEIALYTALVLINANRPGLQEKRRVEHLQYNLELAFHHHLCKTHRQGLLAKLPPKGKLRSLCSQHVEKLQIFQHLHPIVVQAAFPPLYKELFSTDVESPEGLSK
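Schneider cells (Drosophila), stable Gal4 DBD–ROR gamma + UAS-luc; 1 hr cmpd preincubation; Cu2+ induction 700 uM final; 20 hr ambient; luminescence.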
DT40 TDP1 no CPT: qHTS for Inhibitors of human tyrosyl-DNA phosphodiesterase 1 (TDP1): qHTS in cells in absence of CPT; DT40 Tdp1-/- hTDP1 cells, no CPT, ATP luminescence, 48 h; 420,000 tested, 15% active; Potency, µM (top dose mostly 46.2 µM), for the others: at the highest dose activity change, negative = growth inhibition, hits mostly inhibitors; further: potency means the concentration at half of the fitted maximal effect; nearly all actives have a fitted effect of over 55% in size
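Seeded 400 DT40-hTDP1 cells/well (vehicle DMSO, no 20 nM CPT); pinned compounds; ≥48 hr at 37 °C; CellTiter-Glo luminescence as viability measure.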
VP16 counter: counter-screen for ROR gamma inhibitors: Gal4-VP16 reporter; Drosophila S2 Gal4-VP16 UAS-luciferase, luminescence, 20 h; Potency, µM (titrated, usually from 53.6 µM), for inactives: at the highest dose activity, negative = inhibition, hits mostly inhibitors; 310,000 tested, 3.5% active; AID 2546;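 further: Gal4-VP16 expression switched on by copper sulfate through the metallothionein promoter; potency means the concentration at half of the fitted maximal effect; nearly all actives have a fitted effect of over 50% in size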
IL-1B inflam inh: inflammasome signaling inhibition, IL-1 beta readout; THP-1 LPS/ATP IL-1B secretion, AlphaLISA, 16 h; stronger effect = lower value; activity change, % at 57.5 µM; 360,000 tested, 4.7% active; AID 743279; in the data active means activity change below about -50%; inconclusive means mostly about -30% to -49%
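THP-1 cells pretreated 1 hr with compounds (up to 57.5 uM final), then stimulated with LPS (250 ng/mL final) plus ATP (1.25 mM final); secreted IL-1B measured by AlphaLISA after 16 hr, decreased signal indicating inhibition.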
An asterisk follows results filed as active; ? = inconclusive; nt = no result given; ! = not active in a repeat; [ ] = dose if it differs, or a comment. Sampled rows, rich in hits. Any-hit rate of the full collection: about 18%. Unless noted, the call rests on the fitted dose curve; in most records, active means well fitted curve in the direction sought with a large enough effect; inconclusive means small, poorly fitted or top-dose-only effect, or another doubt; inactive means no such curve, though single readings can be large; an effect the other way counts as inactive or inconclusive. Unless noted, on the % scale 0 is the no-effect control and ±100 the full control effect.

SMILES	LDHA block	TDP1 cell CPT	RORgamma inh	DT40 TDP1 no CPT	VP16 counter	IL-1B inflam inh
CCOCCCn1c(N)c(C(=O)Nc2sc3c(c2C(=O)OC)CCCC3)c2nc3ccccc3nc21	-2.1	20.6µM*	?	20.6µM*	11.2µM*	4.6
c1ccc2c[n+](CCCCCCCCCC[n+]3ccc4ccccc4c3)ccc2c1	nt	10.5µM*	nt	8.33µM*	nt	nt
O=C(OCCN1CCCCC1)C(O)(c1ccccc1)c1ccccc1	nt	7.4%	-3.5%	-0.5%	-7.8%	nt
Cc1ccc(NC(=S)NCC2CCCO2)cc1 (stereo unspecified)	0.5	-3.2%	?	?	?	-7.1
CC1(C)C(C(=O)N2CCN(C(=O)c3ccccc3)CC2)C1(C)C	-1.9	-19.0%	1.4%	-9.7%	0.7%	5.6
NC(=O)Cc1cccc(C(=O)c2ccccc2)c1N	nt	-13.5%	nt	?	nt	nt
COc1cc(C(=O)Nc2ccc(Br)cc2C(=O)c2ccccc2Cl)cc(OC)c1OC	8.2	?	-34.4%	23.1µM*	-8.7%	27.6
CC(C)[C@]1(O)[C@@H](OC(=O)c2ccc[nH]2)[C@@]2(O)[C@@]3(C)C[C@]4(O)O[C@@]5([C@H](O)[C@@H](C)CC[C@]35O)[C@@]2(O)C41C	nt	-12.3%	-29.7%	?	-0.9%	nt
Cn1c(CCCC(=O)O)nc2cc(N(CCCl)CCCl)ccc21	nt	?	2.3%	18.8µM*	0.0%	nt
Cc1cccc(N=C2c3cc([N+](=O)[O-])ccc3-c3c2cc([N+](=O)[O-])cc3[N+](=O)[O-])c1	25.9	8.2µM*	nt	18.4µM*	nt	-95.9*
c1cc[n+]2c(c1)-c1cccc[n+]1CC2	nt	nt	-26.7%	nt	-6.2%	nt
COc1ccc2c(c1)c(C(=O)OC(C)C(=O)NC(C)(C)C)c(C)n2C1CC1 (stereo unspecified)	-19.9	nt	nt	nt	nt	nt
CC(C)C[C@H](NC(=O)[C@H](Cc1ccccc1)NC(=O)CNC(=O)[C@H](C)NC(=O)[C@@H](N)Cc1ccc(O)cc1)C(=O)O	nt	2.4%[4.12 µM]	nt	-11.5%[4.12 µM]	nt	nt
CN1C2CCC1CC(OC(=O)c1ccc([N+](=O)[O-])cc1)C2 (stereo unspecified)	6.9	-11.1%	6.4%	-12.1%	14.9%	-6.3
CCOc1c(Cl)cc(CNCCc2c[nH]c3ccccc23)cc1OC	0.3	?	?	14.6µM*	?	-86.9*
O=C1NC(=O)N(Cc2ccco2)C(=O)/C1=C/c1ccc(-c2cccc([N+](=O)[O-])c2)o1	-14.6	18.4µM*	28.5%	?	?	?
O=C(O)[C@@H]1C[C@H]2C[C@@H](CP(=O)(O)O)CC[C@H]2CN1	nt	11.7%	29.8%	-11.7%	-13.9%	nt
O=C1NCCOC(=O)[C@@H](Cc2ccc(F)cc2)CC/C=C/C[C@H]1CC(=O)N(CCO)Cc1ccccc1	-4.3	20.6µM*	nt	?	nt	-0.1
S=C(c1ccc(Cl)cc1)N1CCOCC1	-5.4	?	8.4%	-4.0%	-0.6%	2.6
CC(=O)NC(Cc1ccc(N(CCCl)CCCl)cc1)C(=O)NCC(=O)NCC(=O)O (stereo unspecified)	18.2	6.51µM*	-12.6%	10.3µM*	-5.7%	4.3
Cc1ccc2c(c1)C(Cc1nc3ccccc3c(=O)n1-c1ccc(Cl)cc1)C(=O)N2 (stereo unspecified)	8.7	nt	nt	nt	nt	nt
CC(C)c1ccc(N2C(=O)NC(=O)/C(=C\c3cnc(-c4ccccc4)nc3)C2=O)cc1	-20.0	?	0.8%	?	-1.8%	-4.1
O=C(Nc1ccc2nc(SCC(=O)N3CCCc4ccccc43)sc2c1)c1ccccc1F	-3.2	5.8µM*	nt	5.17µM*	nt	nt
NCCCN1CCN(Cc2ccccc2)CC1	-1.3	nt	nt	nt	nt	nt
CC(C)OC(=O)OCOP(=O)(CO[C@H](C)Cn1cnc2c(N)ncnc21)OCOC(=O)OC(C)C	nt	8.41µM*!	nt	10.6µM*!	nt	nt
SMILES	LDHA block	TDP1 cell CPT	RORgamma inh	DT40 TDP1 no CPT	VP16 counter	IL-1B inflam inh
C[C@@]12CCC3C(CCC4=CC(=O)CC[C@]43C)C1CCC2O (stereo partly specified)	nt	?	9.6%	16.4µM*	-6.9%	nt
CCOC(=O)c1c(NC(NC(=O)CF)C(Cl)(Cl)Cl)sc2c1CCCC2 (stereo unspecified)	5.8	13µM*	?	?	-6.0%	-12.9
O=C(NC(O)C(Cl)(Cl)Cl)c1ccco1 (stereo unspecified)	-13.0	nt	nt	nt	nt	nt
COC[C@]12CN(C=O)C3C4C(OC)C1[C@@]3(C1CC3(O)C(OC)C(O)C4(OC(C)=O)C1C3OC(=O)c1ccccc1)[C@@H](OC)CC2O (stereo partly specified)	nt	18.5%	1.0%	27.7%	10.7%	nt
CN1C(=O)c2ccccc2Sc2ccc(NC(=O)NCc3ccc(Cl)cc3)cc21	-2.0	23.1µM*	nt	16.4µM*	nt	nt
CCCCNc1ccncc1S(=O)(=O)NC(=O)NC(C)C	-0.7	18.4%	-10.7%	0.3%	-0.6%	23.6
CCOC(=O)c1c(NC(=O)c2c(N)n(CCCOC)c3nc4ccccc4nc23)sc2c1CCCC2	-11.2	-4.3%	?	?	?	1.4
CCOc1ccc(CNCCc2c[nH]c3ccccc23)cc1	0.4	nt	nt	nt	nt	nt
CCC(C)(S(=O)(=O)CC)S(=O)(=O)CC	nt	3.0%	10.7%	-3.5%	3.4%	nt
CC(C)c1ccc2[nH]c(O)c(N=NC(=O)c3cccc(S(=O)(=O)Nc4ccc(Cl)cc4)c3)c2c1	-8.1	11.6µM*	8.0%	10.3µM*	-1.4%	-25.2
Cn1c(O)c(/C=C2\N=c3ccccc3=C2CCNC(=S)NC2CC2)c(=O)n(C)c1=O	5.6	14.6µM*	-25.7%	23.1µM*	-16.8%	-96.0*
C=CCN1C(=O)NC(=O)/C(=C\c2ccc(-c3ccccc3[N+](=O)[O-])o2)C1=O	2.2	?	8.9%	18.4µM*	-17.7%	-99.6*
N[C@@H](CCCCP(=O)(O)O)C(=O)O	nt	13.9%	4.8%	-7.5%	9.6%	nt
COc1ccc(CCNCc2cccc(Cl)c2)cc1	0.6	nt	nt	nt	nt	nt
CCN(CC)CCCC(C)N=C(c1ccccc1)c1c(O)n(C)c(=O)n(C)c1=O (stereo unspecified)	-3.1	-21.2%	0.631µM*	-11.0%	-0.8%	11.3
CCOC(=O)c1cccc(C2=C(CNC(=O)c3cccnc3)[C@H]3CC[C@@H](C2)N3Cc2ccccc2)c1	-16.3	?	nt	20.6µM*	nt	?
COc1ccc(CN2CCc3nc(N4CCN(c5ccc(F)cc5)CC4)ncc3C2)c(OC)c1OC	-3.5	5.8µM*	nt	4.61µM*	nt	nt
Cc1ccc(Cn2nc(C)c(C(=O)NCc3cc(Cl)c4c(c3)OCCCO4)c2Cl)cc1	-1.4	nt	nt	nt	nt	nt
CC(=O)c1ccc(N2CCN(c3ccc4cc(S(=O)(=O)N5CCCCC5)ccc4n3)CC2)cc1	-5.8	?	nt	3.66µM*	nt	nt
